In article PMC7862700, “An all-to-all approach to the identification of sequence-specific readers for epigenetic DNA modifications on cytosine”:

Assays:
Assay in all cases: DAPPL (digital affinity profiling via proximity ligation, sequencing); 10 mM Tris-HCl pH 7.5, 50 mM NaCl, 1 mM DTT, 4% glycerol, room temperature, 30 min; GST-TFs on glutathione beads, 16-mer random dsDNA library, 0.1% formaldehyde crosslink after washing; high values mean tight binding
FLI1 = molecular target: T1, FLI1 (Homo sapiens, UniProt Q01543 1-452); conditions: protein: recombinant; tags: N-terminal GST; dsDNA, one strand shown
T1 sequence: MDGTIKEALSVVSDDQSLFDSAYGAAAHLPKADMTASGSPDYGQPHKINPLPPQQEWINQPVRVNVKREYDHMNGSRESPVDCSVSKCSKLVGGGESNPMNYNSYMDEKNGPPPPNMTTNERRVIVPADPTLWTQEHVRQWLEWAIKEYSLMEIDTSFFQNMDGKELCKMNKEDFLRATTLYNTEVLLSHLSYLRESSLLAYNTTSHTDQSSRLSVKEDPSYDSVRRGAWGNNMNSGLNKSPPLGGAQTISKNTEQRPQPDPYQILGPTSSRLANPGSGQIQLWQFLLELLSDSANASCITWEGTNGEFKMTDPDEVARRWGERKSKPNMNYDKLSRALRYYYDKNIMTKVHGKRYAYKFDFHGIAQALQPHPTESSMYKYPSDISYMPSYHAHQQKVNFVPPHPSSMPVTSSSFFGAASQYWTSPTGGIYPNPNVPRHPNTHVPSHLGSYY
How it was run: (§1)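 Sequencing on an Illumina NextSeq500 followed washing, crosslinking with 0.1% formaldehyde, proximity ligation (BsaI/T4 ligase, 1 h, 37 °C) and PCR amplification of pools that had been incubated for 30 min at room temperature with 200 nmole of a random double-stranded 16-mer DNA library in Tris/NaCl/DTT/glycerol buffer. Each pool held DNA-barcoded human transcription factors, expressed in yeast as GST fusions and captured on glutathione beads, plus a tag-only sample. Binding signal is a hexamer's read frequency for a factor divided by its frequency in the tag-only sample.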

ELK1 = molecular target: T2, ELK1 (Homo sapiens, UniProt P19419 1-428); conditions: protein: recombinant; tags: N-terminal GST; dsDNA, one strand shown
T2 sequence: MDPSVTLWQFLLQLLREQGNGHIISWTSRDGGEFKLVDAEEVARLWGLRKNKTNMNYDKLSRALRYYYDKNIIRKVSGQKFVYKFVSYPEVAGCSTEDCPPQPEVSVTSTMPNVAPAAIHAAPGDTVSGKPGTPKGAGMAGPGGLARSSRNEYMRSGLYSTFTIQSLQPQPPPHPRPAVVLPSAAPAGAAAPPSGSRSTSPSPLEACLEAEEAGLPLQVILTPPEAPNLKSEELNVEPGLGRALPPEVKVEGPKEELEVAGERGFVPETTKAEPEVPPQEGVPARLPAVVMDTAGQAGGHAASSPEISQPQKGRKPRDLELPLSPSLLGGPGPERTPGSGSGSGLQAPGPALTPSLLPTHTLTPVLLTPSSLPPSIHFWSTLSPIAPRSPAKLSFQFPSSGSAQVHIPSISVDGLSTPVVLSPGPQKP
How it was run: as §1

GABPA = molecular target: T3, GABPA (Homo sapiens, UniProt Q06546 1-454); conditions: protein: recombinant; tags: N-terminal GST; dsDNA, one strand shown
T3 sequence: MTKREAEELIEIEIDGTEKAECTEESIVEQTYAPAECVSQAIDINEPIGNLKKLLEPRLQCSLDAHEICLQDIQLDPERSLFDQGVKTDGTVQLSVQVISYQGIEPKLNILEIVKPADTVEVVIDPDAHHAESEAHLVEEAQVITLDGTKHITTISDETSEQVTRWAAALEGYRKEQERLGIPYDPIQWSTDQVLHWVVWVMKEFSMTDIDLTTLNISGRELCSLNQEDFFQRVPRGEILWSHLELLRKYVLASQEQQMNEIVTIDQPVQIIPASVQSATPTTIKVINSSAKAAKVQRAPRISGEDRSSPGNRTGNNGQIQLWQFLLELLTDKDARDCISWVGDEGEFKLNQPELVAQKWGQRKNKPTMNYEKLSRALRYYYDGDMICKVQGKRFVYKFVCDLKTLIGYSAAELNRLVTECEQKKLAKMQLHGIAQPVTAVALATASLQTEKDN
How it was run: as §1

ERG = molecular target: T4, ERG (Homo sapiens, UniProt P11308 1-479); conditions: protein: recombinant; tags: N-terminal GST; dsDNA, one strand shown
T4 sequence: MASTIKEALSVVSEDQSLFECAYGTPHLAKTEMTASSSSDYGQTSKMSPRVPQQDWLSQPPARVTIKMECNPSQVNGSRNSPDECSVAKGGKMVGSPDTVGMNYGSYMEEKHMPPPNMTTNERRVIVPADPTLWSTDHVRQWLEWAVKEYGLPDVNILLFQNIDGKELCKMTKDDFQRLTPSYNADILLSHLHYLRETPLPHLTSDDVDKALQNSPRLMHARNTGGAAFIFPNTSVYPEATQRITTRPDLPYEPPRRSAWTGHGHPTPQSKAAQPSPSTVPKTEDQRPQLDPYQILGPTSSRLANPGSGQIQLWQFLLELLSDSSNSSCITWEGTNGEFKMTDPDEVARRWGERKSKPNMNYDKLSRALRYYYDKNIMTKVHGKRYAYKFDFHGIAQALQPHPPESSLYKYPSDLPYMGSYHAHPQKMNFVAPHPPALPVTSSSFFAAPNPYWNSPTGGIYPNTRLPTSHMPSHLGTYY
How it was run: as §1

ELF1 = ELF1 (Homo sapiens, UniProt P32519 1-619); conditions: protein: recombinant; tags: N-terminal GST; dsDNA, one strand shown
How it was run: as §1

EHF = molecular target: T5, EHF (Homo sapiens, UniProt Q9NZC4 1-300); conditions: protein: recombinant; tags: N-terminal GST; dsDNA, one strand shown
T5 sequence: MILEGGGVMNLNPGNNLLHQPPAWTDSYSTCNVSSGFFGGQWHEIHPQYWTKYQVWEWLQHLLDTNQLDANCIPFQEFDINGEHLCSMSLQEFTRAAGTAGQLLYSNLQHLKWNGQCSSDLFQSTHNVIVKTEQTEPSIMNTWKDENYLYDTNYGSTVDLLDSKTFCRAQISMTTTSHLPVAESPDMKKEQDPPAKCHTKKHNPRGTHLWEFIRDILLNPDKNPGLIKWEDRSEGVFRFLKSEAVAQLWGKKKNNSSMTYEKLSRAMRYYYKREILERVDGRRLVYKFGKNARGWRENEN
How it was run: as §1

SPI1 = SPI1 (Homo sapiens, UniProt P17947 1-270); conditions: protein: recombinant; tags: N-terminal GST; dsDNA, one strand shown
How it was run: as §1

SPIB = SPIB (Homo sapiens, UniProt Q01892 1-262); conditions: protein: recombinant; tags: N-terminal GST; dsDNA, one strand shown
How it was run: as §1

ELK3 = molecular target: T6, ELK3 (Homo sapiens, UniProt P41970 1-407); conditions: protein: recombinant; tags: N-terminal GST; dsDNA, one strand shown
T6 sequence: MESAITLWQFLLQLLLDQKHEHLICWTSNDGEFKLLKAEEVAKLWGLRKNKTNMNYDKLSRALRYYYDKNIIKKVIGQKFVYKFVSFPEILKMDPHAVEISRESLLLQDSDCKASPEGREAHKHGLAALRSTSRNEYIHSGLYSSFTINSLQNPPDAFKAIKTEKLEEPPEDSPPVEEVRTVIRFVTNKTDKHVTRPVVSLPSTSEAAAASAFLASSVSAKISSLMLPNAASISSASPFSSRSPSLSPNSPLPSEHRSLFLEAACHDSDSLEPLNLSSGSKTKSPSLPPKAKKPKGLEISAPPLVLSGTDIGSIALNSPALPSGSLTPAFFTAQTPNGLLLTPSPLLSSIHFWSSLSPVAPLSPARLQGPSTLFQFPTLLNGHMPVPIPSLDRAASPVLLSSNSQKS
How it was run: as §1

FEV = molecular target: T7, FEV (Homo sapiens, UniProt Q99581 1-238); conditions: protein: recombinant; tags: N-terminal GST; dsDNA, one strand shown
T7 sequence: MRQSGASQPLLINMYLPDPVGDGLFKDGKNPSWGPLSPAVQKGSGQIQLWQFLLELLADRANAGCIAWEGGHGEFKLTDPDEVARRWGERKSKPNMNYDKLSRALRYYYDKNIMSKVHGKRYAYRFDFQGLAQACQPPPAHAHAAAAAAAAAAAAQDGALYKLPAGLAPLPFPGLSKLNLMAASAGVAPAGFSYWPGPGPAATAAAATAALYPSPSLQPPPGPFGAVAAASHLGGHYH
How it was run: as §1

ETV5 = ETV5 (Homo sapiens, UniProt P41161 1-510); conditions: protein: recombinant; tags: N-terminal GST; dsDNA, one strand shown
How it was run: as §1

HSF1 = HSF1 (Homo sapiens, UniProt Q00613 1-529); conditions: protein: recombinant; tags: N-terminal GST; chain copies: 3; dsDNA, one strand shown
How it was run: as §1

SPIC = molecular target: T8, SPIC (Homo sapiens, UniProt Q8N5J4 1-248); conditions: protein: recombinant; tags: N-terminal GST; dsDNA, one strand shown
T8 sequence: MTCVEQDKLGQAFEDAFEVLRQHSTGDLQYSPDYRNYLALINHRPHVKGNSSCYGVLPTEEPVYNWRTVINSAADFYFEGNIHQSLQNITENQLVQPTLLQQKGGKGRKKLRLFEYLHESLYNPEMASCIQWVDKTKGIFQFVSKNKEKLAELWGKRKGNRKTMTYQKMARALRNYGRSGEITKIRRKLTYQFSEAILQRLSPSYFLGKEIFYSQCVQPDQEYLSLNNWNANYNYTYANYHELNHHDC
How it was run: as §1

ELF4 = ELF4 (Homo sapiens, UniProt Q99607 1-663); conditions: protein: recombinant; tags: N-terminal GST; dsDNA, one strand shown
How it was run: as §1

ELK4 = molecular target: T9, ELK4 (Homo sapiens, UniProt P28324-2 1-405); conditions: protein: recombinant; tags: N-terminal GST; dsDNA, one strand shown
T9 sequence: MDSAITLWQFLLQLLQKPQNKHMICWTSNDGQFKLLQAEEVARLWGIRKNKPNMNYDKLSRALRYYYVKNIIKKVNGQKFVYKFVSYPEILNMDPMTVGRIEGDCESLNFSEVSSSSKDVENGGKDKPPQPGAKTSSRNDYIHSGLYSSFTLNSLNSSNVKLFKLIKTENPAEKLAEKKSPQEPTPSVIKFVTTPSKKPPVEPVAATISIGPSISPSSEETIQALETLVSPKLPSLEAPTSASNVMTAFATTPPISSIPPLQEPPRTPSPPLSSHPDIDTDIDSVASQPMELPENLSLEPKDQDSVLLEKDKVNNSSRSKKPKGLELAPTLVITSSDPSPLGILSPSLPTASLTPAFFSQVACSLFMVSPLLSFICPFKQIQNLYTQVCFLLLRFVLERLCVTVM
How it was run: as §1

ETV2 = molecular target: T10, ETV2 (Homo sapiens, UniProt O00321 1-342); conditions: protein: recombinant; tags: N-terminal GST; dsDNA, one strand shown
T10 sequence: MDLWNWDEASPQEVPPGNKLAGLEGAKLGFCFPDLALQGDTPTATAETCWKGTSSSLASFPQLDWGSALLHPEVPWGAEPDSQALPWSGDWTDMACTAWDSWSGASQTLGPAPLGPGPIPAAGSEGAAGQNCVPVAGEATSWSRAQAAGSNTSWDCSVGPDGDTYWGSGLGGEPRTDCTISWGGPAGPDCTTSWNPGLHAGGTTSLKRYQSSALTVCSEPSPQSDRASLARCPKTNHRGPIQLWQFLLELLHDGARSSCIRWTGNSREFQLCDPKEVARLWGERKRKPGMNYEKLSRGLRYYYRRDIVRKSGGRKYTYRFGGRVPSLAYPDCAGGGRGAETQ
How it was run: as §1

ELF3 = molecular target: T11, ELF3 (Homo sapiens, UniProt P78545 1-371); conditions: protein: recombinant; tags: N-terminal GST; dsDNA, one strand shown
T11 sequence: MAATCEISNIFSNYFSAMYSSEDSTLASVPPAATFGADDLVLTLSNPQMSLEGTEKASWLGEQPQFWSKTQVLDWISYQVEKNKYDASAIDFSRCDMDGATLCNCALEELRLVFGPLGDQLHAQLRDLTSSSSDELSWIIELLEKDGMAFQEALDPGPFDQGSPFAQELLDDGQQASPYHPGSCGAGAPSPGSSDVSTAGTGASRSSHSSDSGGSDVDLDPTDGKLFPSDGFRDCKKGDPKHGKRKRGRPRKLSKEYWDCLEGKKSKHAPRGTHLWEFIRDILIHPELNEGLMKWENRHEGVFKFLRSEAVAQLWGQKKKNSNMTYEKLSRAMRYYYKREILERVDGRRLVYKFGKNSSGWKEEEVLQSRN
How it was run: as §1

CRX = CRX (Homo sapiens, UniProt O43186 1-299); conditions: protein: recombinant; tags: N-terminal GST; dsDNA, one strand shown
How it was run: as §1

ETV1 = ETV1 (Homo sapiens, UniProt P50549 1-477); conditions: protein: recombinant; tags: N-terminal GST; dsDNA, one strand shown
How it was run: as §1

CRX, sequence (O43186 whole entry): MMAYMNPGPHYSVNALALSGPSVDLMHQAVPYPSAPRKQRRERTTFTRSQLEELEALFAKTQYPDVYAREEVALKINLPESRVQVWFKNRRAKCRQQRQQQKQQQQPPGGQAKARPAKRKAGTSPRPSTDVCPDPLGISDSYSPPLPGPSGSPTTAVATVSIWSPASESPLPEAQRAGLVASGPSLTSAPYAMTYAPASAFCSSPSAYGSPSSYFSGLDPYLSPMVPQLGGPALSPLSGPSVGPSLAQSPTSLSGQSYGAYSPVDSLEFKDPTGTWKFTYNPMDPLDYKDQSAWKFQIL
ETV1, sequence (P50549 whole entry): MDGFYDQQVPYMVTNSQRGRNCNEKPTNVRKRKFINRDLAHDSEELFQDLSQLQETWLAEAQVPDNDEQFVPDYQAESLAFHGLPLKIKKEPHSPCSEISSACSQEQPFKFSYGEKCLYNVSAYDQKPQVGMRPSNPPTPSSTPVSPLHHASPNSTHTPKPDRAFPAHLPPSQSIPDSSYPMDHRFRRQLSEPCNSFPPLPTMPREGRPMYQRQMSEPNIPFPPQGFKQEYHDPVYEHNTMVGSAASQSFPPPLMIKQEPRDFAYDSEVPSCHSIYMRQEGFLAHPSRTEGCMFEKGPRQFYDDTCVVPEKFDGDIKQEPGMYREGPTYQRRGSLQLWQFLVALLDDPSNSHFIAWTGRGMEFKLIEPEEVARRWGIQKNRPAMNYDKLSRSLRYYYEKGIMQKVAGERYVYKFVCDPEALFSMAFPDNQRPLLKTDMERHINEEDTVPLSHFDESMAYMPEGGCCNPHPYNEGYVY
ELF1, sequence (P32519 whole entry): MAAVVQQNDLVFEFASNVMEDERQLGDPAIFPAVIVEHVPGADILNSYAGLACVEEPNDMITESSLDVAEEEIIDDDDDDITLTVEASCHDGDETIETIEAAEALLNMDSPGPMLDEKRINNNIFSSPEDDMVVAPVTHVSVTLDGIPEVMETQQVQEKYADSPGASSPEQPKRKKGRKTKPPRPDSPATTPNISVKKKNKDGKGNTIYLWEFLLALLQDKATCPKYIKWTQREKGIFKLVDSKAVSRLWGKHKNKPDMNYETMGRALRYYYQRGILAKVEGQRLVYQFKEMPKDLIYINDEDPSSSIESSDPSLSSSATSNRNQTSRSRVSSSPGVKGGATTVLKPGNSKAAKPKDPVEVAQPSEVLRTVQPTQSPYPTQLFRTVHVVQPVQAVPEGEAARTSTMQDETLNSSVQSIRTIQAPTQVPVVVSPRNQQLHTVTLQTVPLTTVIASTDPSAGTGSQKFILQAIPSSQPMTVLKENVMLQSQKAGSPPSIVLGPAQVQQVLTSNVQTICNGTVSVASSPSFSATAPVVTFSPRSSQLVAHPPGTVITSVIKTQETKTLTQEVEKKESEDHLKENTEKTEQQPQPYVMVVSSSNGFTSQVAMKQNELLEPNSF
SPIB, sequence (Q01892 whole entry): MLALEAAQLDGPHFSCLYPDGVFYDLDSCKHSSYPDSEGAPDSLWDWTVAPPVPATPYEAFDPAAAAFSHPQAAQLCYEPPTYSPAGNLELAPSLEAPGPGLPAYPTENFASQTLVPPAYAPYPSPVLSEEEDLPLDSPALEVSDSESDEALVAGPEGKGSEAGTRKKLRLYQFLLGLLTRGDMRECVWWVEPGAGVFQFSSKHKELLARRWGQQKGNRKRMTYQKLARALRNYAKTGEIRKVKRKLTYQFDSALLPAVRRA
ELF4, sequence (Q99607 whole entry): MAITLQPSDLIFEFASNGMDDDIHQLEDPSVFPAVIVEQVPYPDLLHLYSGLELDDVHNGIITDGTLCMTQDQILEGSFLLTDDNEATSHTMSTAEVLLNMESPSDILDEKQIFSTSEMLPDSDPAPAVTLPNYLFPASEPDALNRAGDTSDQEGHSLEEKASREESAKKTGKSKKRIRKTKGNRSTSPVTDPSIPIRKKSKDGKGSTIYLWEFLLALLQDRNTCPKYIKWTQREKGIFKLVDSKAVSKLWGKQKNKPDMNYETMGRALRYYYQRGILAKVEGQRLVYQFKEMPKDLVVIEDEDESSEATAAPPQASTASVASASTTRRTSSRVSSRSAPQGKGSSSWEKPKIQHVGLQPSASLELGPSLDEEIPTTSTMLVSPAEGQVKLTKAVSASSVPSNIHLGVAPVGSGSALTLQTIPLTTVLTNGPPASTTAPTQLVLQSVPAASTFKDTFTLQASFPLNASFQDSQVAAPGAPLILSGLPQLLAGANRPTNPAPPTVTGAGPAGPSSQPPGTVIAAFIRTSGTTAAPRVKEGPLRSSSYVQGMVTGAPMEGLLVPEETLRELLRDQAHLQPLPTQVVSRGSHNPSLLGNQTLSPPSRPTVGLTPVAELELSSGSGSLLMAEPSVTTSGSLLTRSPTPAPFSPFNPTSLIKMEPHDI
HSF1, sequence (Q00613 whole entry): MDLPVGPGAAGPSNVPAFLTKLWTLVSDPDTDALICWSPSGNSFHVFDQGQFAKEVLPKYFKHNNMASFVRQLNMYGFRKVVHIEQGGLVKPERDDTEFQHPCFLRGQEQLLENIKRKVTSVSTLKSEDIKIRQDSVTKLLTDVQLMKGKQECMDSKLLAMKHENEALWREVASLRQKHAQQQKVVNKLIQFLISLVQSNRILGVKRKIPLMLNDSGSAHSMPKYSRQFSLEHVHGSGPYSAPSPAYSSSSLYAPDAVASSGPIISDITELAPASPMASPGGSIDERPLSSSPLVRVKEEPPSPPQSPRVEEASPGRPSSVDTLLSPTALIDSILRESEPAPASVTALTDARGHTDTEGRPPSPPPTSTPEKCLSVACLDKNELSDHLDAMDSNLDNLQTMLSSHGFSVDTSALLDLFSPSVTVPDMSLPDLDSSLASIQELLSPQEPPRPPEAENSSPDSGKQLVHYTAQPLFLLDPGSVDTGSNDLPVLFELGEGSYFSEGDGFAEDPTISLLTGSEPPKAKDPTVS
ETV5, sequence (P41161 whole entry): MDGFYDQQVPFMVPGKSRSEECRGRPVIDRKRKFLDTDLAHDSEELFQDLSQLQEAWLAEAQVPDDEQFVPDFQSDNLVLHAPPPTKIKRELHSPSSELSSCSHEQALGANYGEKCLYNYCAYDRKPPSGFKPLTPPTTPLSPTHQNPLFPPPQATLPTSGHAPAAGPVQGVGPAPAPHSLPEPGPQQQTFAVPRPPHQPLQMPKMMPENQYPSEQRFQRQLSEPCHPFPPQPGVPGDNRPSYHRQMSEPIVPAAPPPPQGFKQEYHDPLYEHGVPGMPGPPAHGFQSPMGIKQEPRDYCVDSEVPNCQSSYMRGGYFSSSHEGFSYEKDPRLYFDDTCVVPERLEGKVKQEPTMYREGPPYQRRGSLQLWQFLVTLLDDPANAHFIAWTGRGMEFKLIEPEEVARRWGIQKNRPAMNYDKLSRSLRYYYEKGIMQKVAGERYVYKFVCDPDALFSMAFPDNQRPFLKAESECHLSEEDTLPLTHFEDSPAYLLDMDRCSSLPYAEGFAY

ATGCAT
binding signal (FLI1): 1.21 fold enrichment (6-mer frequency, TF over GST control)
binding signal (ELK1): 1.21 fold enrichment (6-mer frequency, TF over GST control)
binding signal (GABPA): 1.22 fold enrichment (6-mer frequency, TF over GST control)
binding signal (ERG): 1.16 fold enrichment (6-mer frequency, TF over GST control)
binding signal (ELF1): 1.16 fold enrichment (6-mer frequency, TF over GST control)
binding signal (EHF): 1.22 fold enrichment (6-mer frequency, TF over GST control)
binding signal (SPI1): 1.18 fold enrichment (6-mer frequency, TF over GST control)
binding signal (SPIB): 1.19 fold enrichment (6-mer frequency, TF over GST control)
binding signal (ELK3): 1.29 fold enrichment (6-mer frequency, TF over GST control)
binding signal (FEV): 1.18 fold enrichment (6-mer frequency, TF over GST control)
binding signal (ETV5): 1.19 fold enrichment (6-mer frequency, TF over GST control)
binding signal (HSF1): 1 fold enrichment (6-mer frequency, TF over GST control)
binding signal (SPIC): 1.31 fold enrichment (6-mer frequency, TF over GST control)
binding signal (ELF4): 1.28 fold enrichment (6-mer frequency, TF over GST control)
binding signal (ELK4): 1.11 fold enrichment (6-mer frequency, TF over GST control)
binding signal (ETV2): 1.27 fold enrichment (6-mer frequency, TF over GST control)
binding signal (ELF3): 1.07 fold enrichment (6-mer frequency, TF over GST control)
binding signal (CRX): 1.05 fold enrichment (6-mer frequency, TF over GST control)
binding signal (ETV1): 1.15 fold enrichment (6-mer frequency, TF over GST control)
